Screens from PubChem.
Only some compounds are listed: those with a hit (about 27% of all), similar ones and a draw of the others.
CYP2C9 inhib – human CYP2C9 inhibition | P11712 | CYP2C9 Supersomes, luciferin-H conversion, luminescence | inhibition, % at 5 µM | actives 20% (n = 96,000) | AID 777;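 active = blocking of liver enzyme CYP2C9 beyond about 50% at 5 µM, limit read from the data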
Pyk2 oligo antag – blocks oligomerization of human Pyk2 in cells; Q14289; actives 0.83% (n = 99,000); Q293 cells, Pyk2 FERM NanoBiT luminescence; hits give low values; z-score (the deposit names both 25 µM and 10 µM);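 active = Z-score of -3 or lower, scaled per plate to the spread of control and sample wells; inactive = z-score above -3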;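 also: negative z-score means lost luminescence so less FERM oligomerization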
Cav3 T inh – human Cav3.2 channel inhibition, primary screen | O95180 | Cav3.2-expressing cells, Fluo-4 calcium fluorescence FDSS; hits give low values | B-score at 10 µM | actives 4% (n = 100,000);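 active = single-dose well whose peak fluorescence ratio is a statistical outlier from its plate by either plate-standardised score or position-corrected B-score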
CYP2C19 inhib – human CYP2C19 inhibition. actives 21% (n = 96,000). AID 778. P33261. inhibition, % at 5 µM. CYP2C19 Supersomes, luciferin-H EGE luminescence, 30 min;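 active = CYP2C19 inhibition above a set limit at 5 µM in the primary screen, cut at about 50% in these data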;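 also: plate controls were negative control wells for no effect and 2.5 mM tranylcypromine positive control for full effect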
Target sequence (P33261 whole entry, looked up): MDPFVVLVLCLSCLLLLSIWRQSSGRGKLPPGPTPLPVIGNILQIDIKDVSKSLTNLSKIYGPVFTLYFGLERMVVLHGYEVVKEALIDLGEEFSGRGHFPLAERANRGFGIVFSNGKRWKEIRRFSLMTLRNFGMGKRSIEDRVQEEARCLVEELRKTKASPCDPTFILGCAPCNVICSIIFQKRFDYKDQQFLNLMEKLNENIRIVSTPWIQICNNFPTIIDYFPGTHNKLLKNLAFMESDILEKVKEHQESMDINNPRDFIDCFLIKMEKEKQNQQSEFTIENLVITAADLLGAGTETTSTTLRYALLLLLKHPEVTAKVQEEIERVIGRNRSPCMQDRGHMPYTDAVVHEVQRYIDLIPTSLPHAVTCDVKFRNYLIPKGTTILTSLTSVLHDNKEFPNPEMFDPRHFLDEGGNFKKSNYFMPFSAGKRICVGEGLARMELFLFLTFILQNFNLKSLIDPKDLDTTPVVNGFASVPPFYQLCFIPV
CYP2C19 activ – increases human CYP2C19 enzyme activity; recombinant CYP2C19, luciferin-H EGE luminescence; hits give high values; 0 = fully inhibited enzyme, 1 = untreated enzyme; activation factor at 5 µM; 96,000 tested, under 10 active; AID 1025;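 active = activation factor of at least 2 at 5 µM in the primary screen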;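 also: 0 = wells with 2.5 mM tranylcypromine and 1 = vehicle-only wells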
CYP2C9 activ – CYP2C9 (human) activation; AID 1024; P11712; actives 1.4% (n = 96,000); activation factor at 5 µM; recombinant CYP2C9, luciferin-H conversion, luminescence; hits give high values; factor 1 = untreated enzyme, 0 = blocked;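 active = activation factor of 2 or more for CYP2C9 at a 5 µM dose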;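 also: 0 = sulfaphenazole-blocked wells and 1 = vehicle-only wells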
An asterisk follows results filed as active; · = not tested or not shown.

SMILES | CYP2C9 inhib | Pyk2 oligo antag | Cav3 T inh | CYP2C19 inhib | CYP2C19 activ | CYP2C9 activ
FC(F)(F)c1cccc(Cn2nnnc2-c2cc(Cl)cc(Cl)c2)c1 | 62* | -1 | -3.4 | 89* | 0.1 | 0.4
CCc1nnc(NC(=O)CSc2nnc(-c3ccco3)n2CC)s1 | 65* | -0.29 | -0.24 | 39 | 0.6 | 0.4
O=C1CC(NCc2ccncc2)C(=O)N1c1ccccc1 (stereo not drawn) | 91* | 0.03 | 0.23 | 94* | 0.1 | 0.1
COC(=O)c1cccc2nc3c(C(C)O)cccc3nc12 (stereo not drawn) | · | · | -0.61 | · | · | ·
CC(=O)O[C@]1(C(C)=O)CC[C@H]2[C@@H]3C=C(Cl)C4=CC(=O)[C@@H]5C[C@@H]5[C@]4(C)[C@H]3CC[C@@]21C | · | · | -0.14 | · | · | ·
CC(C)=CC(=O)Nc1ccc(Br)cc1 | 73* | 0.25 | -0.61 | 23 | 0.8 | 0.3
NC(=O)CSc1nnc(COc2ccccc2)n1C1CCCCC1 | 56* | 0.49 | · | 80* | 0.2 | 0.4
O=C(NCc1ccccc1)N1CCC(c2nc3ccccc3[nH]2)CC1 | 10 | 0.76 | -0.1 | -14 | 1.1 | 0.9
CCOc1nc(-c2ccccc2)ccc1-c1noc(COc2ccccc2)n1 | 80* | 0.36 | -2.1 | 60* | 0.4 | 0.2
O=C1CS/C(=N\C(=O)N2c3ccccc3Sc3ccccc32)N1 | 68* | 0.1 | 0.56 | -8 | 1.1 | 0.3
Cc1ccccc1-c1c(C)oc2cc(O)ccc2c1=O | -116 | -1.1 | 0.37 | 22 | 0.8 | 2.2*
CCN(CC(=O)Nc1ccc2c(c1)OCCO2)Cc1cc(=O)oc2c(C)c(C)ccc12 | 84* | -0.6 | 0.43 | 92* | 0.1 | 0.2
CCN=C1SC(CC(=O)Nc2ccccc2OCC)C(=O)N1CC (stereo not drawn) | -36 | -0.06 | 1.4 | 76* | 0.2 | 1.4
Cc1cccc(NC(=O)/C=C/c2cccs2)n1 | 3 | -0.63 | 1.3 | 16 | 0.8 | 1
CC1=C(C(=O)OCC(C)C)[C@]23C(=O)c4ccccc4[C@@]2(O1)OC(N)=C3C#N | · | 0.71 | -3.9 | · | · | ·
CCC(=O)c1ccc(OCC(O)CN(CCc2ccccc2)Cc2ccccc2)cc1 (stereo not drawn) | 70* | -0.26 | -3.8 | 53* | 0.5 | 0.3
O=S(=O)(Cc1nc2ccccc2s1)c1ccccc1 | -125 | 0.3 | -0.43 | 44 | 0.6 | 2.3*
CN(CC(=O)Nc1ccc2c(c1)OCCO2)S(=O)(=O)c1cccc2cccnc12 | 94* | · | 0.45 | 78* | 0.2 | 0.1
Cc1ccc2c(c1)N(CCC(=O)NCc1ccccn1)C(=O)CO2 | -14 | 1.7 | 1.2 | 55* | 0.4 | 1.1
COc1ccc(CCNc2c(N)n(Cc3ccccc3)c(=O)[nH]c2=O)cc1OC | 43 | -0.18 | -0.083 | 22 | 0.8 | 0.6
CC1(C)Cc2ccccc2-c2nnc(SCC(=O)Nc3ccc4c(c3)OCO4)n21 | 0 | -2.4 | -0.11 | 5 | 1 | 1
CCn1c(CSc2nc3ccccc3s2)nnc1SCC(=O)c1ccc(O)cc1O | -10 | 0.02 | -0.29 | -14 | 1.1 | 1.1
CNC(=O)N(C1=NCC(C)S1)c1ccc(F)cc1F (stereo not drawn) | 26 | 2.1 | 0.95 | 62* | 0.4 | 0.7
O=C(CCSc1ccc(Cl)cc1)NC12CC3CC(CC(C3)C1)C2 | 37 | -0.16 | -3.2 | 35 | 0.6 | 0.6
CCC1Oc2ccc(C)cc2N(CC(=O)NCc2ccccc2OC)C1=O (stereo not drawn) | -29 | -0.71 | -0.24 | 91* | 0.1 | 1.3
SMILES | CYP2C9 inhib | Pyk2 oligo antag | Cav3 T inh | CYP2C19 inhib | CYP2C19 activ | CYP2C9 activ
COc1ccc(-c2c3c(=O)n(C)c(=O)n(C)c3cn2Cc2cccnc2)cc1 | 5 | -0.58 | 1.4 | 28 | 0.7 | 0.9
O=C(NCc1ccc(F)cc1)C1C2C=CC3(CN(Cc4cccnc4)C(=O)C13)O2 (stereo not drawn) | -4 | 0.36 | 0.59 | 0 | 1 | 1
N#CCSc1nc2ccccc2c(=O)n1CCC(=O)NCCc1ccccc1 | 9 | -0.76 | 0.29 | 14 | 0.9 | 0.9
O=C(CCc1ccc(S(=O)(=O)NCc2ccccc2)cc1)NCc1ccco1 | · | 0.25 | · | · | · | ·
O=C(Cc1cccs1)Nc1nc(-c2ccc(F)cc2F)cs1 | 56* | -1.4 | -3 | 18 | 0.8 | 0.4
C/C=C/CSc1nc2c(c(=O)[nH]c(=O)n2C)n1Cc1ccc(C)cc1 | -3 | · | -0.26 | -14 | 1.1 | 1
CS(=O)(=O)c1ccccc1-c1nc(-c2ccc(C(F)(F)F)cc2)no1 | -208 | -1.4 | -0.85 | 5 | 1 | 3.1*
CCOC(=O)N1CCN(C(=O)COc2ccc(S(=O)(=O)NCC(C)C)cc2C)CC1 | 62* | 0.37 | 0.15 | 18 | 0.8 | 0.4
CC(=O)N(CCC(Cc1ccccc1)c1ccc2c(c1)OCO2)Cc1ccccc1F (stereo not drawn) | 96* | -1.4 | · | 88* | 0.1 | 0
C=CCn1c(C)cc(C(=O)CSc2ccc(NC(C)=O)cc2)c1C | -3 | 1 | -0.03 | 91* | 0.1 | 1
CCc1ccc(CN2CCN(C(=O)c3cccc(OC)c3OC)CC2)cc1 | · | -0.22 | 0.39 | · | · | ·
COCCSc1nnc(NS(=O)(=O)Cc2ccccc2)s1 | 68* | -0.14 | -0.35 | 6 | 0.9 | 0.3
CCCCCSc1nnc2c(n1)OC(c1cccn1C)N(C(C)=O)c1ccccc1-2 (stereo not drawn) | 83* | -0.95 | -2 | 45 | 0.5 | 0.2
CCCS(=O)(=O)c1c(S(=O)(=O)CCC)c2c(N)cccn2c1C(=O)c1ccccc1 | 75* | -0.57 | -0.45 | 40 | 0.6 | 0.3
CCC(C)c1ccc(OCCn2cc(/C=N/NC(=O)CSc3nnc(C)s3)c3ccccc32)cc1 (stereo not drawn) | 16 | -0.95 | -1.9 | 12 | 0.9 | 0.8
CCCS(=O)(=O)c1c(S(=O)(=O)CCC)c2c3ccccc3ccn2c1C(N)=O | 0 | 0.99 | 0.62 | 2 | 1 | 1
O=C(c1ccc2nc(N3CCCCC3)sc2c1)N1CCN(Cc2ccc3c(c2)OCO3)CC1 | 83* | · | -4* | 89* | 0.1 | 0.2
Cc1cccnc1NC(=S)NC(=O)/C=C/c1ccco1 | 4 | -0.52 | 1.4 | -9 | 1.1 | 1
COc1cc(C2N(c3cccc(Cl)c3)C(=O)C3CCCN32)cc(OC)c1OC (stereo not drawn) | 17 | · | 2.1 | 43 | 0.6 | 0.8
O=C(Nc1nc2ccccc2s1)C1CC(=O)N(c2ccc(Br)cc2)C1 (stereo not drawn) | 46 | -0.99 | -3.1 | 0 | 1 | 0.5
CCCC(=O)Nc1cccc(C(=O)Nc2nccs2)c1 | 55* | -0.51 | 0.36 | 20 | 0.8 | 0.4
